# Measurements reported in paper PMC8384837, “Expanding the binding specificity for RNA recognition by a PUF domain”.
# Key:
# Assay in all cases: yeast three-hybrid, YBZ-1, SC-Leu-His + 0.5 mM 3-AT, 4 days
# Conditions in all cases: tags: N-Gal4 AD-HA kept; label: inside an RPR1-promoter hybrid RNA with tandem MS2 sites; ssRNA
# PUM1 PUF domain R3-CRS = PUM1 PUF domain R3-CRS (Homo sapiens, UniProt Q14671 828-1176, Q939S)
# Outline: (§1)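 The interaction score is the log change in variant frequency from input to selection. Scores were computed in log2 with a pseudocount of 1 for absent variants, using Illumina sequencing of PCR-amplified repeat regions. The input came from four days on SC-Leu and the selection from four days on SC-Leu-His + 0.5 mM 3-AT. The cells were strain YBZ-1 (LexA–MS2 coat fusion, HIS3 reporter) co-expressing Pumilio-1 PUF domain libraries and matching RNA elements from a centromeric plasmid.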
# PUM1 PUF domain R3-YPR = PUM1 PUF domain R3-YPR (Homo sapiens, UniProt Q14671 828-1176, C935Y;R936P;Q939R)
# Outline: as §1
# PUM1 PUF domain R5-GQK = PUM1 PUF domain R5-GQK (Homo sapiens, UniProt Q14671 828-1176, C1007G;R1008Q;Q1011K)
# Outline: as §1
# PUM1 PUF domain R8-AWR = PUM1 PUF domain R8-AWR (Homo sapiens, UniProt Q14671 828-1176, N1122A;Y1123W;Q1126R)
# Outline: as §1
# PUM1 PUF domain R5-RNP = PUM1 PUF domain R5-RNP (Homo sapiens, UniProt Q14671 828-1176, C1007R;R1008N;Q1011P)
# Outline: as §1
# PUM1 PUF domain R5-KPM = PUM1 PUF domain R5-KPM (Homo sapiens, UniProt Q14671 828-1176, C1007K;R1008P;Q1011M)
# Outline: as §1
# PUM1 PUF domain R5-NLS = PUM1 PUF domain R5-NLS (Homo sapiens, UniProt Q14671 828-1176, C1007N;R1008L;Q1011S)
# Outline: as §1
# PUM1 PUF domain R1-KRG = PUM1 PUF domain R1-KRG (Homo sapiens, UniProt Q14671 828-1176, S863K;Q867G)
# Outline: as §1
# PUM1 PUF domain R1-QRK = PUM1 PUF domain R1-QRK (Homo sapiens, UniProt Q14671 828-1176, S863Q;Q867K)
# Outline: as §1
# PUM1 PUF domain R1-RNR = PUM1 PUF domain R1-RNR (Homo sapiens, UniProt Q14671 828-1176, S863R;R864N;Q867R)
# Outline: as §1
# PUM1 PUF domain R4-ARV = PUM1 PUF domain R4-ARV (Homo sapiens, UniProt Q14671 828-1176, N971A;H972R;Q975V)
# Outline: as §1
# PUM1 PUF domain R4-DHM = PUM1 PUF domain R4-DHM (Homo sapiens, UniProt Q14671 828-1176, N971D;Q975M)
# Outline: as §1
# PUM1 PUF domain R3-GCF = PUM1 PUF domain R3-GCF (Homo sapiens, UniProt Q14671 828-1176, C935G;R936C;Q939F)
# Outline: as §1
# PUM1 PUF domain R3-TGQ = PUM1 PUF domain R3-TGQ (Homo sapiens, UniProt Q14671 828-1176, C935T;R936G)
# Outline: as §1
# PUM1 PUF domain R3-EWT = PUM1 PUF domain R3-EWT (Homo sapiens, UniProt Q14671 828-1176, C935E;R936W;Q939T)
# Outline: as §1
# PUM1 PUF domain R3-PHE = PUM1 PUF domain R3-PHE (Homo sapiens, UniProt Q14671 828-1176, C935P;R936H;Q939E)
# Outline: as §1
# PUM1 PUF domain R5-ELW = PUM1 PUF domain R5-ELW (Homo sapiens, UniProt Q14671 828-1176, C1007E;R1008L;Q1011W)
# Outline: as §1
# PUM1 PUF domain R7-QGR = PUM1 PUF domain R7-QGR (Homo sapiens, UniProt Q14671 828-1176, S1079Q;N1080G;E1083R)
# Outline: as §1
# PUM1 PUF domain R5-NPE = PUM1 PUF domain R5-NPE (Homo sapiens, UniProt Q14671 828-1176, C1007N;R1008P;Q1011E)
# Outline: as §1
# PUM1 PUF domain R2-LLL = PUM1 PUF domain R2-LLL (Homo sapiens, UniProt Q14671 828-1176, N899L;Y900L;Q903L)
# Outline: as §1
# Chain of PUM1 PUF domain R3-CRS (Q14671 828-1176 Q939S): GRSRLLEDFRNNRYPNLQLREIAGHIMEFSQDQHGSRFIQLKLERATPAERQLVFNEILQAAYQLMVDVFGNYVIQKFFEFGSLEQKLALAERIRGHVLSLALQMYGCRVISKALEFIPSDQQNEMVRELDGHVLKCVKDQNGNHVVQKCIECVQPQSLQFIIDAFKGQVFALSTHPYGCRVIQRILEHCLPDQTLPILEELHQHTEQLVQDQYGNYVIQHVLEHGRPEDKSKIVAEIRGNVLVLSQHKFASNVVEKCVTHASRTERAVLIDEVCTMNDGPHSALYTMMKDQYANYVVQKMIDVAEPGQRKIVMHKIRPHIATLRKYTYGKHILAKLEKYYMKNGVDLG
# Chain of PUM1 PUF domain R5-GQK (Q14671 828-1176 C1007G/R1008Q/Q1011K): as the sequence (Q14671 828-1176 Q939S) above, with S112Q, C180G, R181Q, Q184K counted along it
# Chain of PUM1 PUF domain R4-ARV (Q14671 828-1176 N971A/H972R/Q975V): as the sequence (Q14671 828-1176 Q939S) above, with S112Q, N144A, H145R, Q148V counted along it
# Chain of PUM1 PUF domain R3-YPR (Q14671 828-1176 C935Y/R936P/Q939R): as the sequence (Q14671 828-1176 Q939S) above, with C108Y, R109P, S112R counted along it
# Chain of PUM1 PUF domain R1-KRG (Q14671 828-1176 S863K/Q867G): as the sequence (Q14671 828-1176 Q939S) above, with S36K, Q40G, S112Q counted along it
# Chain of PUM1 PUF domain R3-EWT (Q14671 828-1176 C935E/R936W/Q939T): as the sequence (Q14671 828-1176 Q939S) above, with C108E, R109W, S112T counted along it
# Chain of PUM1 PUF domain R1-RNR (Q14671 828-1176 S863R/R864N/Q867R): as the sequence (Q14671 828-1176 Q939S) above, with S36R, R37N, Q40R, S112Q counted along it
# Chain of PUM1 PUF domain R8-AWR (Q14671 828-1176 N1122A/Y1123W/Q1126R): as the sequence (Q14671 828-1176 Q939S) above, with S112Q, N295A, Y296W, Q299R counted along it
# Chain of PUM1 PUF domain R5-NLS (Q14671 828-1176 C1007N/R1008L/Q1011S): as the sequence (Q14671 828-1176 Q939S) above, with S112Q, C180N, R181L, Q184S counted along it
# Chain of PUM1 PUF domain R7-QGR (Q14671 828-1176 S1079Q/N1080G/E1083R): as the sequence (Q14671 828-1176 Q939S) above, with S112Q, S252Q, N253G, E256R counted along it
# Chain of PUM1 PUF domain R4-DHM (Q14671 828-1176 N971D/Q975M): as the sequence (Q14671 828-1176 Q939S) above, with S112Q, N144D, Q148M counted along it
# Chain of PUM1 PUF domain R5-ELW (Q14671 828-1176 C1007E/R1008L/Q1011W): as the sequence (Q14671 828-1176 Q939S) above, with S112Q, C180E, R181L, Q184W counted along it
# Chain of PUM1 PUF domain R5-KPM (Q14671 828-1176 C1007K/R1008P/Q1011M): as the sequence (Q14671 828-1176 Q939S) above, with S112Q, C180K, R181P, Q184M counted along it
# Chain of PUM1 PUF domain R2-LLL (Q14671 828-1176 N899L/Y900L/Q903L): as the sequence (Q14671 828-1176 Q939S) above, with N72L, Y73L, Q76L, S112Q counted along it
# Chain of PUM1 PUF domain R1-QRK (Q14671 828-1176 S863Q/Q867K): as the sequence (Q14671 828-1176 Q939S) above, with S36Q, Q40K, S112Q counted along it
# Chain of PUM1 PUF domain R3-PHE (Q14671 828-1176 C935P/R936H/Q939E): as the sequence (Q14671 828-1176 Q939S) above, with C108P, R109H, S112E counted along it
# Chain of PUM1 PUF domain R5-NPE (Q14671 828-1176 C1007N/R1008P/Q1011E): as the sequence (Q14671 828-1176 Q939S) above, with S112Q, C180N, R181P, Q184E counted along it
# Chain of PUM1 PUF domain R3-TGQ (Q14671 828-1176 C935T/R936G): as the sequence (Q14671 828-1176 Q939S) above, with C108T, R109G, S112Q counted along it
# Chain of PUM1 PUF domain R3-GCF (Q14671 828-1176 C935G/R936C/Q939F): as the sequence (Q14671 828-1176 Q939S) above, with C108G, R109C, S112F counted along it
# Chain of PUM1 PUF domain R5-RNP (Q14671 828-1176 C1007R/R1008N/Q1011P): as the sequence (Q14671 828-1176 Q939S) above, with S112Q, C180R, R181N, Q184P counted along it
sequence,measurement,setting,value
GGCUAGAACUAGUGGAUCCCCCGGCGCCCGGCGGCUCGAGCCCGGGUAAGUGUAAUUAGUCUGCAUGCCGCCGGGCGCCAUGCCUGCAGGUCGACUCUAGAAAACAUG,binding signal,PUM1 PUF domain R3-CRS,0.43 log2 enrichment (interaction score)
same,binding signal,PUM1 PUF domain R3-YPR,0.67 log2 enrichment (interaction score)
GGCUAGAACUAGUGGAUCCCCCGGCGCCCGGCGGCUCGAGCCCGGGUAAGUGUCAAUAGUCUGCAUGCCGCCGGGCGCCAUGCCUGCAGGUCGACUCUAGAAAACAUG,binding signal,PUM1 PUF domain R5-GQK,2.24 log2 enrichment (interaction score)
GGCUAGAACUAGUGGAUCCCCCGGCGCCCGGCGGCUCGAGCCCGGGUAAGCGUAAAUAGUCUGCAUGCCGCCGGGCGCCAUGCCUGCAGGUCGACUCUAGAAAACAUG,binding signal,PUM1 PUF domain R8-AWR,4.57 log2 enrichment (interaction score)
GGCUAGAACUAGUGGAUCCCCCGGCGCCCGGCGGCUCGAGCCCGGGUAAGUGUUAAUAGUCUGCAUGCCGCCGGGCGCCAUGCCUGCAGGUCGACUCUAGAAAACAUG,binding signal,PUM1 PUF domain R5-RNP,2.93 log2 enrichment (interaction score)
same,binding signal,PUM1 PUF domain R5-KPM,3.06 log2 enrichment (interaction score)
same,binding signal,PUM1 PUF domain R5-NLS,6.48 log2 enrichment (interaction score)
GGCUAGAACUAGUGGAUCCCCCGGCGCCCGGCGGCUCGAGCCCGGGUAAGUGUAAAUCGUCUGCAUGCCGCCGGGCGCCAUGCCUGCAGGUCGACUCUAGAAAACAUG,binding signal,PUM1 PUF domain R1-KRG,2.86 log2 enrichment (interaction score)
same,binding signal,PUM1 PUF domain R1-QRK,4.66 log2 enrichment (interaction score)
same,binding signal,PUM1 PUF domain R1-RNR,4.17 log2 enrichment (interaction score)
GGCUAGAACUAGUGGAUCCCCCGGCGCCCGGCGGCUCGAGCCCGGGUAAGUGUACAUAGUCUGCAUGCCGCCGGGCGCCAUGCCUGCAGGUCGACUCUAGAAAACAUG,binding signal,PUM1 PUF domain R4-ARV,0.8 log2 enrichment (interaction score)
GGCUAGAACUAGUGGAUCCCCCGGCGCCCGGCGGCUCGAGCCCGGGUAAGUGUAAAUAGUCUGCAUGCCGCCGGGCGCCAUGCCUGCAGGUCGACUCUAGAAAACAUG,binding signal,PUM1 PUF domain R3-CRS,3.28 log2 enrichment (interaction score)
same,binding signal,PUM1 PUF domain R4-DHM,5.71 log2 enrichment (interaction score)
same,binding signal,PUM1 PUF domain R3-GCF,3.59 log2 enrichment (interaction score)
same,binding signal,PUM1 PUF domain R3-TGQ,4.55 log2 enrichment (interaction score)
same,binding signal,PUM1 PUF domain R8-AWR,4.49 log2 enrichment (interaction score)
same,binding signal,PUM1 PUF domain R3-EWT,4.31 log2 enrichment (interaction score)
same,binding signal,PUM1 PUF domain R4-ARV,4.56 log2 enrichment (interaction score)
same,binding signal,PUM1 PUF domain R3-PHE,4.47 log2 enrichment (interaction score)
same,binding signal,PUM1 PUF domain R5-GQK,2.37 log2 enrichment (interaction score)
same,binding signal,PUM1 PUF domain R5-ELW,2.28 log2 enrichment (interaction score)
GGCUAGAACUAGUGGAUCCCCCGGCGCCCGGCGGCUCGAGCCCGGGUAAGUGUAAGUAGUCUGCAUGCCGCCGGGCGCCAUGCCUGCAGGUCGACUCUAGAAAACAUG,binding signal,PUM1 PUF domain R3-CRS,2.6 log2 enrichment (interaction score)
same,binding signal,PUM1 PUF domain R3-YPR,3.45 log2 enrichment (interaction score)
same,binding signal,PUM1 PUF domain R3-EWT,4.76 log2 enrichment (interaction score)
GGCUAGAACUAGUGGAUCCCCCGGCGCCCGGCGGCUCGAGCCCGGGUAAGUUUAAAUAGUCUGCAUGCCGCCGGGCGCCAUGCCUGCAGGUCGACUCUAGAAAACAUG,binding signal,PUM1 PUF domain R7-QGR,2.75 log2 enrichment (interaction score)
GGCUAGAACUAGUGGAUCCCCCGGCGCCCGGCGGCUCGAGCCCGGGUAAGUGUAAAUUGUCUGCAUGCCGCCGGGCGCCAUGCCUGCAGGUCGACUCUAGAAAACAUG,binding signal,PUM1 PUF domain R1-KRG,1.23 log2 enrichment (interaction score)
same,binding signal,PUM1 PUF domain R1-RNR,4.23 log2 enrichment (interaction score)
GGCUAGAACUAGUGGAUCCCCCGGCGCCCGGCGGCUCGAGCCCGGGUAAGUGUGAAUAGUCUGCAUGCCGCCGGGCGCCAUGCCUGCAGGUCGACUCUAGAAAACAUG,binding signal,PUM1 PUF domain R5-NPE,4.36 log2 enrichment (interaction score)
GGCUAGAACUAGUGGAUCCCCCGGCGCCCGGCGGCUCGAGCCCGGGUAAGUGUAAAGAGUCUGCAUGCCGCCGGGCGCCAUGCCUGCAGGUCGACUCUAGAAAACAUG,binding signal,PUM1 PUF domain R2-LLL,3.06 log2 enrichment (interaction score)
